hcDAF12 agonist: H. contortus DAF-12 activation, primary screen; HEK293 hcDAF-12 lit1-tk-luc reporter, luminescence; 0% DMSO, 100% Δ7-dafachronic acid; activation, % at 6.8 µM; 370,000 compounds, 1.4% hits; AID 652067;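 active means activation above the mean of all tested compounds plus 3 SD, cut at about 5.5% in these data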
DAX1 inh-1: blocks DAX1 repression of SF-1 activated StAR promoter | HEK293T StAR-luciferase reporter, SF-1/DAX-1 repression relief | 370,000 compounds, 1.1% hits | inhibition, % at 6.8 µM;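 active means inhibition above the mean over all tested compounds plus 3 SD, cut at about 3.6% in these data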;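 further: higher inhibition means more luminescence from relief of DAX-1 repression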
hgDAF-12 ag: agonists of H. glycines DAF-12 nuclear receptor; HEK293 GAL4-hgDAF12 UAS-luciferase reporter, agonist luminescence; normalized to butyrate control; AID 687014; activation, % at 6.8 µM; 370,000 compounds, 1.8% hits;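 active means activation above a cutoff set at the mean of all screened compounds plus 3 SD, cut at about 10% in these data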
ssDAF12 agonist: activates DAF-12 receptor from parasite S. stercoralis; HEK293 ssDAF-12/GRIP1 lit1-tk-luc reporter, luminescence; % of 3 µM dafachronic acid response; activation, % at 6.8 µM; 370,000 compounds, 1% hits;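 active means activation above the mean over all tested compounds plus 3 SD, cut at about 0.9% in these data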
DAX1 inh-2: inhibits human nuclear receptor DAX1; P51843; HEK293 Gal4-DAX1 luciferase reporter, luminescence; inhibition, % at 6.75 µM; 340,000 compounds, 0.99% hits; AID 504766;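 active means inhibition above the mean over all tested compounds plus 3 SD, cut at about 4.2% in these data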;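 further: inhibition shows as a rise in luminescence from relieved DAX1 repression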
Target sequence (P51843 207-470 limits assumed): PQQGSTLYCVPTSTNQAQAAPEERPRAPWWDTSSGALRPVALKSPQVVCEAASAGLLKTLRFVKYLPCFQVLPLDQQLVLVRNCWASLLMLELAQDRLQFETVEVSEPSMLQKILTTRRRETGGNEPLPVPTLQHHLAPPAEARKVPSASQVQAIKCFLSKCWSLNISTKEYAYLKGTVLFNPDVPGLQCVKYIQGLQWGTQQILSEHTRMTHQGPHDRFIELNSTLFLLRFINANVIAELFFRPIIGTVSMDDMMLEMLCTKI
LXR ag: LXR-beta agonism as hcDAF-12 counter-screen | shares compounds with hcDAF12 agonist | HEK293 Gal4-LXR tk-luc reporter, luminescence, 24 h; normalized: DMSO 0%, positive control 100% | activation, % at 6.8 µM | 3,400 tested, under 10 active | AID 743027;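 active means mean percent activation of the reporter above a cutoff set as the average over tested compounds plus their standard deviation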
Target sequence (P55055 whole entry, looked up, the tested form may be a part): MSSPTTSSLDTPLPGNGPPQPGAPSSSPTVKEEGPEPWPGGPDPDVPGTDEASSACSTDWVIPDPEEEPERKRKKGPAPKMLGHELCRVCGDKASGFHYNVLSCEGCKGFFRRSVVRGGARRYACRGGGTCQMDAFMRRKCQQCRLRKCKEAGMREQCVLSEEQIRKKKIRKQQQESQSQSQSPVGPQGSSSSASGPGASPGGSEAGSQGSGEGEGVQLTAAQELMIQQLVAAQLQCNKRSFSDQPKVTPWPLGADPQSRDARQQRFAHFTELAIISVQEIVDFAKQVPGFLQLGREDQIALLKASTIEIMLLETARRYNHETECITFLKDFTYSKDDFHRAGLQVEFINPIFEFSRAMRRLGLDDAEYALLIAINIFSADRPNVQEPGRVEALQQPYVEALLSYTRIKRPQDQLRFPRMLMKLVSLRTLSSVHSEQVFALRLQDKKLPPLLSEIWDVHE
hcDAF12 ag: confirmation of H. contortus DAF-12 agonists | 3,400 compounds, 61% hits | activation, % at 6.8 µM | shares compounds with hcDAF12 agonist | AID 743032 | HEK293 hcDAF-12 lit1-tk-luc reporter, luminescence; % of Δ7-dafachronic acid response;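 active means mean activation across triplicate tests above the threshold derived from the earlier primary screen, cut at about 5.5% in these data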
hgDAF12 conf: confirmation of H. glycines DAF-12 agonists | shares compounds with hgDAF-12 ag | HEK293 GAL4-hgDAF12 luciferase reporter, agonist mode; percent of butyrate response | activation, % at 6.8 µM | 3,300 compounds, 80% hits;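 active means mean activation over triplicate wells above the hit cutoff derived from the earlier primary screen, cut at about 11% in these data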
LXRb DAF12 ctr: counter-screen for DAF-12 agonists: agonists of human LXR-beta; shares compounds with hgDAF-12 ag; HEK293 Gal4-LXR luciferase reporter, 24 h; activation, % at 6.8 µM; 3,300 tested, under 10 active; AID 743051;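 active means mean activation of the triplicate above a set limit carried over from the primary screen, none filed active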
Of the large screens only hits and unclear results are named; the others gave an inactive call (follow-up assays come after a bar, where shown). In the library only some 4.1% were active in any assay of this set; here they are far more common.

Nc1nnc2cc(Br)ccc2n1	none
CCOC(=O)CSc1nnc(Cn2c(=O)sc3ccccc32)n1-c1ccccc1C	none
Cn1c(CSCc2ccccc2)nnc1SCC(=O)Nc1nccs1	none
Cc1nc(-c2ccc3c(c2)OCCCO3)cs1	hcDAF12 agonist 6.6, hgDAF-12 ag 13.4 | LXR ag inactive | hcDAF12 ag inactive | hgDAF12 conf 18.5 | LXRb DAF12 ctr inactive
O=C(NCCc1c[nH]c2ccccc12)OCc1cn(Cc2ccc(F)cc2F)nn1	none (no result: DAX1 inh-2)
c1ccc(N2CCN(c3cnc4ccccc4n3)CC2)cc1	hcDAF12 agonist 7.0, hgDAF-12 ag 15 | LXR ag inactive | hcDAF12 ag inactive | hgDAF12 conf 20 | LXRb DAF12 ctr inactive
CC1=NN(c2ccccc2)C(=O)C1N=Nc1cccc(O)c1 (stereo not given)	hcDAF12 agonist 17.9, hgDAF-12 ag 14.2, ssDAF12 agonist 1.6 | LXR ag inactive | hcDAF12 ag 12.8 | hgDAF12 conf 19.0 | LXRb DAF12 ctr inactive
Cc1ccc(-c2nc(-c3ccncc3)no2)c(Cl)c1	hcDAF12 agonist 7.6, hgDAF-12 ag 15.8, ssDAF12 agonist 1.5 | LXR ag inactive | hcDAF12 ag 8.5 | hgDAF12 conf 16.3 | LXRb DAF12 ctr inactive
Cc1cccc(NC(=O)CSc2nnc(-c3cccnc3)n2Cc2ccco2)c1C	none (no result: DAX1 inh-2)
CCNC(=O)C1(C)CCN(C(=O)c2ccccc2C(F)(F)F)C1 (stereo not given)	none (no result: DAX1 inh-2)
Cn1cc([N+](=O)[O-])c(C(=O)Nc2ccc(-c3nc4ccccc4[nH]3)cc2)n1	none
O=C(O)CSC1CC(=O)N(c2ccc(F)cc2)C1=O (stereo not given)	none
C[C@H]1/C=C/CC(=O)N[C@@H](c2ccccc2)[C@@H](C)/C=C/CC(=O)N[C@H]1c1ccccc1	none (no result: DAX1 inh-2)
Cc1c(C(=O)Nc2cccc(S(=O)(=O)N3CCOCC3)c2)oc2ccc(Br)cc12	none
CC(=O)Nc1ccc2c(c1)OCCOCCOc1cc(NC(C)=O)ccc1OCCOCCOCCO2	none (no result: DAX1 inh-2)
CC12COC3(C(=O)Nc4ccc5ccccc5c4)CC1CCC32C (stereo not given)	hcDAF12 agonist 7.3, hgDAF-12 ag 19, ssDAF12 agonist 1.9 | LXR ag inactive | hcDAF12 ag 6.9 | hgDAF12 conf 16 | LXRb DAF12 ctr inactive
Cc1ccc(C(=O)Nc2ccccc2Cl)cc1	hcDAF12 agonist 11.5, hgDAF-12 ag 13.4, ssDAF12 agonist 1.2, DAX1 inh-2 7.1 | LXR ag inactive | hcDAF12 ag 7.3 | hgDAF12 conf 16.0 | LXRb DAF12 ctr inactive
CC(C)(N[C@@H](Cc1ccccc1)C(=O)NCCc1c[nH]c2ccccc12)C(=O)NC1CCCCC1	none (no result: DAX1 inh-1, DAX1 inh-2)
CCOc1ccc(-c2cc(C(=O)NN)[nH]n2)cc1	hcDAF12 agonist 6.8, hgDAF-12 ag 15.7 | LXR ag inactive | hcDAF12 ag inactive | hgDAF12 conf inactive | LXRb DAF12 ctr inactive
CC(C)(C)C(=O)Nc1nc(-c2ccccc2)ns1	none
CC(=O)NC(c1ccccc1)c1nc2ccccc2[nH]1 (stereo not given)	none
Cc1cc(-c2ccc(N3CCOCC3)cc2)nc2ccccc12	hcDAF12 agonist 15, hgDAF-12 ag 20, ssDAF12 agonist 0.9 | LXR ag inactive | hcDAF12 ag 7.9 | hgDAF12 conf 14 | LXRb DAF12 ctr inactive
CCc1ccccc1NC(=S)N(Cc1ccc(OC)cc1)CC1CCC(C(=O)O)CC1 (stereo not given)	none
CCOc1cc(C2NN=C(c3ccccc3)S2)ccc1OCc1ccccc1Cl (stereo not given)	hcDAF12 agonist 8.7, hgDAF-12 ag 16.3, ssDAF12 agonist 1.4, DAX1 inh-2 5.9 | LXR ag inactive | hcDAF12 ag 9.2 | hgDAF12 conf 16.5 | LXRb DAF12 ctr inactive
CC(C)c1ccc(C(=O)Nc2cc(Cl)ccc2C(=O)O)cc1	none (no result: DAX1 inh-1, DAX1 inh-2)
O=C1CN(C(=O)C2CCCCC2)C=CN1CCc1ccccc1Br	none (no result: DAX1 inh-1, DAX1 inh-2)
COc1ccc(OCc2cc(C(=O)NC(C)Cc3cccnc3)no2)c(Cl)c1 (stereo not given)	none
COc1cccc(C(=O)Cn2c(=N)n(C)c3ccccc32)c1	hcDAF12 agonist 18, hgDAF-12 ag 17, ssDAF12 agonist 3.2 | LXR ag inactive | hcDAF12 ag 17 | hgDAF12 conf 20 | LXRb DAF12 ctr inactive
O=C(c1cc(-c2ccc(Cl)cc2Cl)on1)N1CCCCCC1	hcDAF12 agonist 8.8, hgDAF-12 ag 16 | LXR ag inactive | hcDAF12 ag 8.3 | hgDAF12 conf 18 | LXRb DAF12 ctr inactive
Cc1sc(NC(=O)c2ccco2)nc1-c1ccccc1	hcDAF12 agonist 7.8, hgDAF-12 ag 14 | LXR ag inactive | hcDAF12 ag 7.9 | hgDAF12 conf 18 | LXRb DAF12 ctr inactive
COc1cccc(/C=N\N2CCN(c3ccc(C)cc3)CC2)c1O	none (no result: DAX1 inh-2)
Cc1nc2nc(-c3ccc(F)cc3)cn2nc1C	hcDAF12 agonist 7.1, hgDAF-12 ag 14.0 | LXR ag inactive | hcDAF12 ag inactive | hgDAF12 conf 12.3 | LXRb DAF12 ctr inactive
O=C(N/N=C/c1ccc(Br)s1)c1ccccn1	hcDAF12 agonist 8.2, DAX1 inh-1 4.5, hgDAF-12 ag 14.3 | LXR ag inactive | hcDAF12 ag inactive | hgDAF12 conf 13.5 | LXRb DAF12 ctr inactive
CC(C)(C)c1ccc2c(c1)C(=O)c1ccccc1C2=O	hcDAF12 agonist 11, DAX1 inh-1 4.4, hgDAF-12 ag 20 | LXR ag inactive | hcDAF12 ag inactive | hgDAF12 conf 13 | LXRb DAF12 ctr inactive
Cc1ccccc1Cn1cc(COC(=O)NCCc2c[nH]c3ccccc23)nn1	none (no result: DAX1 inh-2)
CN1CCN(C2=C(Cl)C(=O)N(CCc3ccccc3)C2=O)CC1	none
CCc1sc(C(=O)Nc2nccs2)cc1C	hcDAF12 agonist 6.7, hgDAF-12 ag 19.0, ssDAF12 agonist 0.9 | LXR ag inactive | hcDAF12 ag 6.7 | hgDAF12 conf 20.9 | LXRb DAF12 ctr inactive
O=C(Nc1ccc2c(c1)C(=O)NC2=O)c1ccc2ncsc2c1	none
CN1N=C(C(=O)N2CCc3c([nH]c4ccccc34)C2c2c(F)cccc2Cl)CCC1=O (stereo not given)	hcDAF12 agonist 6.7, hgDAF-12 ag 15, DAX1 inh-2 5.3 | LXR ag inactive | hcDAF12 ag 6.7 | hgDAF12 conf inactive | LXRb DAF12 ctr inactive
O=C(CSc1ncn(-c2ccccc2)n1)Nc1ccc2c(c1)OCCO2	none

Compound activity as filed in PubChem BioAssay.
